Here are results for 95 compounds from PubChem BioAssay AID1745850 (National Center for Advancing Translational Sciences (NCATS), 2022).

SMILES strings stand for the structures. Screen size: about 2,100 compounds; about 260 (12%) were called active. Inconclusive results (about 58%) are left out. Calls follow the shape of the dose curve; as a rule, active = well fitted cell-killing curve with a large enough effect; inconclusive = small, poorly fitted or top-dose-only effect, or effect the other way; inactive = flat fitted curve, though single readings scatter. Some of the results follow. Where a call stands in place of a potency, no number is given.
Potency is read from the fitted curve at half-maximal effect.

A short description of this assay: Viability Counterscreen for Confirmatory qHTS for Inhibitors of ATXN expression. Also: nearly all actives have a fitted effect of over 50% in size. The conditions noted are these: HEK-293 ATXN2-luc cells viability, CellTiter-Fluor, 24 h. The procedure, abridged:
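Luminescence read-out (SteadyGlo, 5 min) followed a 30 min Gly-Phe-AFC (25 uM final) viability fluorescence read. ATXN2-luciferase reporter cells were exposed 24 h to a dilution series. Medium-only wells served as the 100% inhibition reference.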
For orientation: The purpose of a counterscreen is to sort out artefacts and off-target activity.
On to `CCCNC(=O)c1ccc2c(=O)c(O)c(-c3ccc(C)cc3)[nH]c2c1`, for which the Potency entry is “inactive”.

Take `Cc1ccc(C)n1-c1ccc(C(=O)N2CCC(C(N)=O)CC2)cc1`: the Potency entry was “inactive”.

With `CCc1nc2c(OCCOc3ccc(F)cc3)cccn2c1N(C)C(=O)c1ccco1`, the Potency entry is “inactive”.

For the compound `CCN1CC2=C(OC(N)=C(C#N)C2c2cccs2)/C(=C\c2cccs2)C1` (stereo not given), the Potency entry is “inactive”.

For `COc1cc(C#Cc2c(-c3cncn3C)n(C)c3ccc(-c4cnc(N5CCOCC5)nc4)cc23)cc(OC)c1`, the Potency result was “inactive”.

As for `COc1ccc(C)cc1Nc1nc(C)nc2sc(C)cc12`, the Potency result is “inactive”.

For `Cc1cc(NCc2ccccn2)n2nc(C)c(-c3ccc(Cl)cc3)c2n1`, the Potency is 14.1 µM (active).

Take `CCC1=C(CC2NCCc3ccccc32)CC2c3cc(OC)c(OC)cc3CCN2C1` (stereo not given): the Potency was 10 µM (active).

On to `COc1ccc(Cl)cc1NC(=O)Nc1cccc([N+](=O)[O-])c1C`, for which the Potency result was “inactive”.

Regarding `COc1ccc2[nH]c3c(N4CCC(O)(c5cccc(C(F)(F)F)c5)CC4)ncnc3c2c1`, the Potency was 3.16 µM (active).

For the compound `Cc1ccc(S(=O)(=O)N2CCc3ccccc3CC2)cc1`, the Potency entry was “inactive”.

With `O=C(N/N=C/c1c(O)n(Cc2ccccc2)c(=O)c2ccccc12)c1cccnc1`, the Potency result is “inactive”.

With `NCCCCCc1nnc(SCc2ccccc2Cl)o1`, the Potency entry is “inactive”.

For the compound `COc1cc(/C=C2\SC(=O)N(CC(=O)Nc3ccccc3F)C2=O)cc(Cl)c1O`, the Potency result is “inactive”.

For `CC1CCCCN1S(=O)(=O)c1ccc(C(=O)Nc2nnc(-c3ccccc3Cl)o2)cc1` (stereo not given), the Potency result is “inactive”.

As for `Brc1cnc2nc(SCc3nc4ccccc4[nH]3)[nH]c2c1`, the Potency result was “inactive”.

As for `O=C(O)CSc1cc(NS(=O)(=O)c2ccc(Cl)cc2)c2ccccc2c1O`, the Potency is 35.5 µM (active).

`COc1ccc(CCNC(=O)c2cc3c(F)cccc3s2)cc1OC`: the Potency result was “inactive”.

Take `CCOC(=O)C(CC)(CC)C(=O)/C=C/c1ccc(OC)cc1`: the Potency entry was “inactive”.

Take `CC1=CC(C)(C)N2C(=O)C3(SCC(=O)N3c3ccc(F)cc3)c3cc(C)cc1c32` (stereo not given): the Potency result is “inactive”.

Turning to `COc1ccccc1N1CCN(Cc2ccc(O)c3ncccc23)CC1`, the Potency was 2.82 µM (active).

Consider `O=C(/C=C/Nc1ccc(S(=O)(=O)Nc2ncccn2)cc1)c1ccc(Cl)c(Cl)c1`, for which the Potency entry was “inactive”.

For `O=C(Nc1cccc2ccccc12)OC1C=CS(=O)(=O)C1` (stereo not given), the Potency result is “inactive”.

Take `COc1cccc(S(=O)(=O)NCc2ccc(C(=O)Nc3cccc(Cl)c3)cc2)c1`: the Potency was 20 µM (active).

For the compound `Cn1c(CO)cnc1S(=O)(=O)Cc1ccc([N+](=O)[O-])cc1`, the Potency result was “inactive”.

Consider `NS(=O)(=O)c1ccc(Nc2nc(-c3ccc(F)cc3)cs2)cc1`, for which the Potency entry is “inactive”.

Consider `CN(CCOc1ccc(Br)cc1)CC(O)COc1ccc(C#N)cc1` (stereo not given), for which the Potency entry is “inactive”.

On to `COc1cc(NC(=O)c2cc(-c3ccccc3)nc3c2cnn3C(C)C)cc(OC)c1OC`, for which the Potency entry is “inactive”.

Consider `COCc1cc(CN2CCCC2)c(O)c2ncccc12`, for which the Potency result was “inactive”.

Take `O=C(NCc1ccccc1Cl)C1CCCN(C(=O)Nc2ccc(F)cc2)C1` (stereo not given): the Potency entry was “inactive”.

In the case of `CCn1c(C)nc2cc(C(=O)N/N=C/c3cccc(OC)c3O)ccc21`, the Potency entry is “inactive”.

For `COc1ccc(-c2n(CC(=O)OC3CC(C)CCC3C(C)C)c3ccccc3[n+]2C)cc1` (stereo not given), the Potency is 10 µM (active).

For `CCn1c2ccccc2c2cc(NC(=O)COC(=O)c3ccccc3F)ccc21`, the Potency entry is “inactive”.

For `N#C/C(=C\C=C\c1ccccc1[N+](=O)[O-])C(=O)NC1CCCCC1`, the Potency was 20 µM (active).

For `Cc1ccsc1/C=C/C1=Cc2c(sc(NC(=O)CSc3n[nH]c(N)n3)c2C#N)C(C)(C)C1`, the Potency result was “inactive”.

In the case of `COC(=O)c1ccc(/C=C2/SC(=S)N(CCCC(=O)Nc3ccccn3)C2=O)cc1`, the Potency is 28.2 µM (active).

As to `Cc1csc2ncnc(NC3CCN(Cc4ccccc4)CC3)c12`, the Potency result was “inactive”.

Consider `C/C(=N\Nc1cc(N2CCOCC2)nc(C)n1)c1cccc([N+](=O)[O-])c1`, for which the Potency result is “inactive”.

Turning to `Cc1onc(-c2c(F)cccc2Cl)c1C(=O)Nc1nnc(C(F)(F)F)s1`, the Potency result is “inactive”.

For the compound `COC(=O)c1c(NC(=O)c2ccc([N+](=O)[O-])o2)sc2c1CCN(C(C)C)C2`, the Potency was 28.2 µM (active).

Turning to `Nc1c(C(=O)NCCN2CCOCC2)c2nc3ccccc3nc2n1CCc1ccccc1F`, the Potency entry was “inactive”.

With `O=C(Nc1ccc(Cl)c(Cl)c1)c1cccc(S(=O)(=O)NCc2cccnc2)c1`, the Potency is 3.16 µM (active).

`Cc1csc2c(N3CCN(C(=O)Nc4ccc(Cl)c(Cl)c4)CC3)ncnc12`: the Potency entry was “inactive”.

With `O=C(NNC1=Nc2ccccc2SC1)c1ccc(Cl)cc1`, the Potency result is “inactive”.

On to `O=[N+]([O-])c1ccc(O)c(/C=N/Nc2ccccn2)c1`, for which the Potency was 10 µM (active).

Take `CCOc1ccc(CCNC(=O)c2ccc(OCc3c(C)noc3C)cc2)cc1OCC`: the Potency entry was “inactive”.

Regarding `c1ccc(COc2ncnc3c2ncn3CCCN2CCN(Cc3cccc4ccccc34)CC2)cc1`, the Potency is 25.1 µM (active).

As for `[O-][n+]1c2ccccc2cc2ccccc21`, the Potency result is “inactive”.

As to `CCn1c2ccccc2c2cc(NC(=O)COC(=O)c3cccc(S(=O)(=O)NC)c3)ccc21`, the Potency entry was “inactive”.

Consider `Nc1ccc(Oc2ccccc2-c2ccccc2)cc1`, for which the Potency result is “inactive”.

Consider `COc1ccc(/C=C/C(=O)Nc2cccc(S(=O)(=O)N3CCCC3)c2)cc1OC`, for which the Potency result is “inactive”.

Take `COCCCNCCCOc1ccc(Cl)cc1C(C)(C)C`: the Potency was 35.5 µM (active).

For `O=C(NCCc1csc(-c2ccc(Cl)cc2)n1)c1ccco1`, the Potency result is “inactive”.

`CC(=O)Oc1c(Br)cc(N(C(C)=O)S(=O)(=O)c2ccccc2)c2ccccc12`: the Potency is 28.2 µM (active).

As for `CCC(C)n1cnc2c(c1=O)c1nc3ccccc3nc1n2-c1ccc2c(c1)OCCO2` (stereo not given), the Potency result is “inactive”.

Regarding `Cc1cc(/C=N/n2cnnc2)c(C)n1-c1ccc(OCc2ccc(Cl)cc2Cl)cc1`, the Potency was 28.2 µM (active).

Turning to `O=C(NCCc1ccccc1)c1ccc2nccnc2c1`, the Potency entry is “inactive”.

Regarding `Nc1c(C(=O)NCc2ccccc2)c2nc3ccccc3nc2n1-c1ccc2c(c1)OCO2`, the Potency entry is “inactive”.

For the compound `Cn1nnnc1Sc1ncnc2scc(-c3cccc(S(C)(=O)=O)c3)c12`, the Potency was 22.4 µM (active).

On to `COc1ccc(N2CCN(c3ccnc4cc(Cl)ccc34)CC2)cc1`, for which the Potency entry is “inactive”.

For `CCOC(=O)C1CCN(C(=O)c2c(C)oc3c2C(=O)c2ccccc2C3=O)CC1`, the Potency is 25.1 µM (active).

For the compound `CCCCN1C(=O)/C(=C2/Sc3ccccc3N2C)S/C1=N\c1ncn[nH]1`, the Potency result is “inactive”.

Take `O=c1c(Cc2ccccc2)c(O)nc2n1CCS2`: the Potency result was “inactive”.

For `CN(C)C(=O)c1cccc(-c2cnc3c(NC=O)cc(-c4ccc(F)cc4)cn23)c1`, the Potency result is “inactive”.

As for `NC(=O)CC(NC(=O)Cc1ccc(Br)cc1)c1ccc(NC2CCCC2)c([N+](=O)[O-])c1` (stereo not given), the Potency result is “inactive”.

With `C=CCN1C=CC(=O)[C@@H](OC(=O)Nc2ccc(Br)cc2)[C@H]1c1ccccc1Br`, the Potency entry was “inactive”.

For `O=C(CSCC(=O)Nc1ccccc1)N/N=C/c1c(O)ccc2ccccc12`, the Potency result was “inactive”.

`O=C(N/N=C/c1ccc([N+](=O)[O-])s1)c1ccccc1Br`: the Potency is 22.4 µM (active).

Regarding `COc1ccc(-c2cc(CNc3nc(NC(C)C)nc4cc(-c5ccccc5)sc34)on2)cc1`, the Potency was 22.4 µM (active).

Consider `CC(C)(C)c1ccc(CC(=O)N2CCC2(C)C(=O)Nc2cnc3ccccc3c2)cc1` (stereo not given), for which the Potency entry is “inactive”.

Turning to `COc1ccc(-c2cc(NC=O)c3ncc(-c4cccc(C(=O)NCCN(C)C)c4)n3c2)cc1`, the Potency entry was “inactive”.

Turning to `COc1ccc(Br)cc1C(=O)Nc1ccccc1N1CCN(C(=O)c2ccccc2)CC1`, the Potency result is “inactive”.

As to `CCc1nc2ccccc2c(C(=O)OCC(=O)Nc2ccc(NC(C)=O)cc2)c1C`, the Potency result was “inactive”.

Regarding `CC(C)Cn1c(/C=N/Nc2nc3ccccc3[nH]2)nc2ccccc21`, the Potency was 11.2 µM (active).

In the case of `COC(=O)c1c(NC(=O)/C=C/C(=O)O)sc(C)c1-c1ccc(C(C)C)cc1`, the Potency was 28.2 µM (active).

In the case of `CN(C)CCNc1ccc2ncn3c4ccc(O)cc4c(=O)c1c23`, the Potency result is “inactive”.

On to `CCCCn1c(SCC(=O)Nc2cc(C(F)(F)F)cc(C(F)(F)F)c2)nnc1C(CC)N(C)C` (stereo not given), for which the Potency result is “inactive”.

In the case of `CCn1c(COc2ccccc2C)nnc1SCC(=O)N1CCN(c2ccccc2)CC1`, the Potency result is “inactive”.

With `COc1ccc2c(c1)CC(N1CCN(C)CC1)c1cc(OC)ccc1S2` (stereo not given), the Potency was 28.2 µM (active).

As for `CC1=NN(c2nc3ccccc3[nH]2)C(=O)C1Cc1ccccc1` (stereo not given), the Potency was 8.91 µM (active).

Consider `CCN(CC)S(=O)(=O)c1cccc(C(=O)N/N=C(\C)c2ccc(O)cc2O)c1`, for which the Potency result was “inactive”.

For `O=C(CN1c2cccc3cccc(c23)S1(=O)=O)NCc1ccc(Cl)cc1`, the Potency entry is “inactive”.

On to `CN(CCc1ccccc1)c1cc2c(c3c1ccn3C)C1CCC2O1` (stereo not given), for which the Potency result was “inactive”.

Regarding `Cc1cc(C)nc(/N=C(\N)Nc2ccc(C(C)C)cc2)n1`, the Potency result is “inactive”.

In the case of `CCCOc1ccc(C(=O)NC(=S)NNC(=O)c2c(-c3ccccc3)noc2C)cc1`, the Potency result was “inactive”.

In the case of `Cc1ccc(S(=O)(=O)c2cc3cc(Br)ccc3oc2=O)cc1`, the Potency result was “inactive”.

With `O=C(N/N=C\c1c(O)ccc2ccccc12)c1ccc(Cn2cccn2)o1`, the Potency result was “inactive”.

As for `CCOC(=O)c1c(SCCN2CCCC2)n(-c2ccccc2)c(=S)n(-c2ccccc2)c1=O`, the Potency was 2.51 µM (active).

On to `O=C(Nc1ccc2c(c1)CCC2)C1CCN(c2c3c(nc4ncnn24)CCC3)CC1`, for which the Potency entry was “inactive”.

Take `Cc1noc2ncnc(N3CCN(c4cccc(Cl)c4)CC3)c12`: the Potency result was “inactive”.

For `OC1(c2ccc(Cl)cc2)CCN(Cc2c[nH]c3ccccc23)CC1`, the Potency result is “inactive”.

For the compound `CC(C)=CCc1ccc(O)c(=O)cc1C(C)C`, the Potency entry is “inactive”.

With `NS(=O)(=O)c1ccc(CCNC(=O)COC(=O)/C=C/c2cc(Br)ccc2F)cc1`, the Potency result was “inactive”.

As to `NC(Cc1ccc(F)cc1)c1csc(Nc2cc(NCc3ccco3)ncn2)n1` (stereo not given), the Potency entry was “inactive”.

For `COc1ccc(C(=O)N/N=C/c2ccc(N(C)c3ccccc3)cc2)cc1`, the Potency result was “inactive”.
